Consider 112 molecules from PubChem BioAssay AID488890 (Southern Research Specialized Biocontainment Screening …, 2010).

The whole screen tested about 320,000 compounds, of which about 1,300 (0.41%) were called active. Another 3% or so got no clear call; they are omitted. How the calls were made is not given here. A selection follows. Results with a measured potency or affinity are listed apart.

In general, inhibition refers to the relative decrease from the control value, in per cent.

This experiment is described as follows: growth inhibition of non-replicating M. tuberculosis (AID 488890).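 Further: plate controls were DMSO cells for no effect and high antibiotic wells for full effect.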 Conditions: Mycobacterium tuberculosis non-replicating, at 25 µM, stronger effect = higher value.
As for `C(=N\N1CCN(Cc2ccccc2)CC1)/c1ccc(-c2ccccc2)cc1`, the inhibition came out at 43%.

Turning to `Cc1ccc(CNC(=O)Cn2nnc(C(=O)Nc3cccc(C)c3C)c2N)cc1`, the inhibition is -3.98%.

Consider `CC(C)c1ccccc1NC(=O)c1ccccc1NC(=O)C1CCCCC1`, for which the inhibition is -1.84%.

For `COc1ccc(C)cc1-n1nnnc1SCC(=O)Nc1cccnc1Cl`, the inhibition was found to be 17.6%.

In the case of `O=C(NCC(=O)N1CCN(c2ccccn2)CC1)c1ccc(Br)o1`, the inhibition is -3.21%.

Regarding `Cc1ccc(COC(=O)NCc2cccnc2)cc1`, the inhibition was 4.06%.

With `Cc1cc(C)c(C)c(S(=O)(=O)Nc2ccc(C(=O)N3CCCC3)cc2)c1C`, the inhibition came out at 5.64%.

On to `O=[N+]([O-])c1ccc2nonc2c1Nc1cccc(F)c1`, for which the inhibition worked out at 32.1%.

In the case of `O=C(CCCN1CCC(c2ccccc2)C1)c1ccc2c(c1)OCCO2` (configuration not stated), the inhibition came to 12.3%.

On to `COc1cc(C(=O)N2CCN(C(=O)c3ccccc3)CC2)cc(OC)c1OC`, for which the inhibition was -17.1%.

Regarding `COc1ccc(-n2nc3c(c2NC(=O)c2ccco2)CS(=O)(=O)C3)cc1`, the inhibition was 3.65%.

As to `CC(/C=N/N1CCN(c2ccc(C)cc2)CC1)=C\c1ccccc1`, the inhibition was 10.7%.

For the molecule `COc1ccccc1N1CCN(C(=O)c2sc3nc(-c4ccc(F)cc4)cn3c2C)CC1`, the inhibition turned out to be 40.2%.

As to `CC(=O)N1CCN(C(=O)c2ccc(-c3ccccc3Cl)o2)CC1`, the inhibition was 5.06%.

On to `NC(=O)C1CCN(C(=O)c2ccc(-c3ccccc3Cl)o2)CC1`, for which the inhibition was -8.98%.

`CC(C)OP(=O)(OC(C)C)C(Nc1ccccn1)c1ccc(F)cc1` (configuration not stated): the inhibition is -0.14%.

Take `O=C(Cn1cnc2c(nnn2Cc2ccc(Cl)cc2)c1=O)OCc1ccccc1`: the inhibition is -1.54%.

For the molecule `O=C(Nc1nccs1)C(Cl)(Cl)Cl`, the inhibition came to 5.95%.

Regarding `Cc1cc(C)c2ccc(C(=O)O)nc2c1O`, the inhibition came to 15.6%.

As to `Cc1cc(C)c2ccc(N)nc2c1O`, the inhibition amounted to 41.3%.

Turning to `CC(=N/O)/C(C)=N\NC(=O)c1ccccn1`, the inhibition was 33%.

Consider `O=C(Nc1ccccn1)c1ccco1`, for which the inhibition amounted to 2.01%.

As to `O=C(NNC(=O)c1ccc([N+](=O)[O-])o1)c1ccccc1`, the inhibition was determined as 70%.

With `O=C(Nc1ncccn1)c1ccc([N+](=O)[O-])cc1`, the inhibition is 34%.

On to `Cc1cccnc1NC(=O)c1ccc([N+](=O)[O-])o1`, for which the inhibition was 70.2%.

Consider `O=C1CN(C(=O)CSc2nnnn2-c2ccc(Cl)cc2)c2ccccc2N1`, for which the inhibition came out at 20.5%.

With `CC(OC(=O)C1CCN(S(=O)(=O)c2ccc(Cl)cc2)CC1)C(=O)NC1CCCCC1C` (configuration not stated), the inhibition stood at 17.7%.

On to `COc1ccc(-c2sc3ccc(N4CCOCC4)cc3c2C#Cc2ccsc2)cc1`, for which the inhibition was found to be 36.8%.

`COc1cccc(C2C(C(=O)OC(C)C)=C(C)N=c3s/c(=C\c4ccc(C(=O)O)cc4)c(=O)n32)c1` (configuration not stated): the inhibition was -6.22%.

For `COc1ccc(NC(=S)N2CCNC(=O)C2CC(=O)Nc2cccc(Cl)c2C)cc1` (configuration not stated), the inhibition turned out to be 51.6%.

`CC(=O)Nc1ccc(N=Nc2c(C)[nH]n(C(N)=S)c2=O)cc1`: the inhibition is -7.76%.

As to `CCN(CC)S(=O)(=O)c1ccc(N=Nc2c(C)[nH]n(C(N)=S)c2=O)cc1`, the inhibition is -7.96%.

As to `CC(=O)N(C)c1ccc(N=Nc2c(C)[nH]n(C(N)=S)c2=O)cc1`, the inhibition is -34.4%.

Take `Cc1ccc([N+](=O)[O-])cc1N=Nc1c(C)[nH]n(C(N)=S)c1=O`: the inhibition was -4.79%.

`O=C(Cn1nc(Cc2cccnc2)c2ccccc2c1=O)N1CCN(c2ccccn2)CC1`: the inhibition turned out to be 2.03%.

For the molecule `Cc1ccccc1CNC(=O)C(=O)NCC1OCCCN1S(=O)(=O)c1ccc(F)cc1C` (configuration not stated), the inhibition came to 16.5%.

For the molecule `Cc1cc(C)n2nc(SCC(=O)c3cc(C)n(-c4cc(C)on4)c3C)nc2n1`, the inhibition turned out to be 35.9%.

Turning to `NC(=O)NCC12CC3CC(CC(C3)C1)C2`, the inhibition was -1.98%.

Regarding `CNC(=O)COc1ccc(S(=O)(=O)N2CCCC2)cc1`, the inhibition was -27.9%.

In the case of `O=C(O)COc1ccc(S(=O)(=O)N2CCCC2)cc1`, the inhibition was -9.2%.

In the case of `COc1cccc(-c2cn(-c3cccc(C(F)(F)F)c3)c(=S)[nH]2)c1`, the inhibition turned out to be 5.54%.

On to `Cc1cccc(OC(=O)c2cccnc2)c1`, for which the inhibition came out at 74.1%.

For the molecule `COC(=O)c1ccc2nccnc2c1`, the inhibition is -20.4%.

As to `CN(Cc1ccccc1)C(=O)c1ccc(NC(=O)c2ccccc2)cc1`, the inhibition is -0.423%.

For the molecule `Cn1c(-c2ccccc2)cc2ccccc21`, the inhibition is -0.86%.

As to `CCOc1c(C(N)=O)cc([N+](=O)[O-])cc1[N+](=O)[O-]`, the inhibition was 7.1%.

Take `Cc1ccc(CNc2ccc([N+](=O)[O-])cc2C(N)=O)cc1`: the inhibition is -0.61%.

On to `COc1ccc(CCNC(=O)c2cc3cc(F)ccc3nc2C)cc1OC`, for which the inhibition amounted to 2.52%.

For `O=C(O)CCCN=CC1=C(O)CNC1=O`, the inhibition was 2.02%.

Turning to `COc1ccc(-c2oc3ccccc3c(=O)c2OCC(=O)O)cc1`, the inhibition was 6.78%.

Turning to `COc1ccc(-c2oc3ccccc3c(=O)c2OC(C)=O)cc1`, the inhibition is 64.7%.

With `CCOc1ccccc1Oc1coc2cc(OCC(=O)O)ccc2c1=O`, the inhibition is -6.12%.

Consider `COc1ccccc1Oc1coc2cc(OCC(N)=O)ccc2c1=O`, for which the inhibition was found to be 32.8%.

For `COc1ccccc1-c1coc2cc(OC(=O)/C=C/c3ccccc3)ccc2c1=O`, the inhibition is 33.4%.

`COc1ccccc1-c1coc2cc(OC(=O)N3CCOCC3)ccc2c1=O`: the inhibition came out at 17.2%.

`CCC(=O)NCCNc1ccc([N+](=O)[O-])cn1`: the inhibition is -5.26%.

As for `Cc1onc(C(N)=O)c1C(=O)Nc1ncc(C(F)(F)F)cc1Cl`, the inhibition was -30.8%.

For `Cc1ccc(C(=O)N2CCN(c3ccccc3F)CC2)cc1NC1=NC2CS(=O)(=O)CC2S1` (configuration not stated), the inhibition was -2.79%.

For `CC(Cc1cccs1)NC(=O)Nc1cccc(Cl)c1` (configuration not stated), the inhibition came to 48.3%.

In the case of `CC(Cc1cccs1)NC(=O)c1cccs1` (configuration not stated), the inhibition worked out at 75.3%.

As for `CNc1ccc(C2(O)C(=O)c3ccccc3C2=O)cc1`, the inhibition was found to be 50.8%.

On to `CCN(c1ccc(NC(=O)COC(=O)c2ccc(S(=O)(=O)N3CCCC3)cc2)cc1)C(C)C`, for which the inhibition amounted to 11.1%.

On to `COC(=O)/C(=C1/Oc2ccc(C(C)(C)C)cc2S1)C(F)(F)F`, for which the inhibition was found to be 32.3%.

For the molecule `COC(=O)/C(=C1/Oc2ccc(C)cc2S1)C(F)(F)F`, the inhibition was determined as 6.15%.

For the molecule `CC(=O)c1cccc(NC(=O)CN(C)S(=O)(=O)c2ccccc2)c1`, the inhibition is 1.23%.

Take `CC[C@H](C)[C@H](NC(=O)[C@H](Cc1ccc(O)cc1)NC(=O)[C@@H](N)C(C)C)C(=O)N[C@@H](Cc1cnc[nH]1)C(=O)N1CCC[C@H]1C(=O)N[C@@H](Cc1ccccc1)C(=O)O`: the inhibition is -4.04%.

As to `CN(C)S(=O)(=O)c1ccc(N2CCCC2)c(C(=O)NNC(=O)c2ccccc2)c1`, the inhibition was found to be 37.4%.

In the case of `COc1cc(/C=N/Nc2nc(C)cc(C)n2)ccc1OC(=O)c1ccco1`, the inhibition turned out to be 23.8%.

As to `O=c1cc(-c2cccs2)oc2ccc(Cl)cc12`, the inhibition was 19.9%.

Regarding `O=c1oc(-c2cccs2)nc2ccc(Cl)cc12`, the inhibition is 79.1%.

On to `CC(NC(=O)CCNC(=O)c1ccco1)c1ccccc1` (configuration not stated), for which the inhibition was -4.55%.

For `CCCCCCC1CC(CC(=O)Nc2ccc([N+](=O)[O-])cc2)C(=O)O1` (configuration not stated), the inhibition was found to be 46%.

Turning to `CCCCCC1CC(CC(=O)Nc2ccc([N+](=O)[O-])cc2)C(=O)O1` (configuration not stated), the inhibition was found to be 29.9%.

`OCCCC1CCCN(Cc2cn[nH]c2-c2ccc(F)cc2F)C1` (configuration not stated): the inhibition was -4.41%.

With `COc1ccc(CC(=O)Nc2ccc(N3CCCCC3)cc2)cc1`, the inhibition turned out to be 10.3%.

On to `O=C(O)Cc1ccc(NC(=O)Nc2ccc3c(c2)OCO3)cc1`, for which the inhibition was -6.44%.

Turning to `OC1CCN(Cc2cccc(Oc3ccccc3)c2)CC1`, the inhibition is -6.53%.

Regarding `CC1=NN(Cc2cc(C(C)(C)C)c(O)c(C(C)(C)C)c2)C(=O)C1`, the inhibition is -2.66%.

Take `CC(C)(C)c1cc(C(=S)N2CCN(CCO)CC2)cc(C(C)(C)C)c1O`: the inhibition worked out at 19.5%.

For the molecule `OCCN1CCN(Cc2ccc3ccccc3c2)CC1`, the inhibition is 0.76%.

As to `OC1CCN(Cc2ccc3ccccc3c2)CC1`, the inhibition worked out at 12.5%.

On to `CC(C)(C)c1cc(CN2CCCCC2)cc(C(C)(C)C)c1O`, for which the inhibition stood at 16.6%.

`COCCCn1c(C)nnc1SCC(=O)NNC(=O)COc1ccc(Cl)cc1`: the inhibition came out at 0.75%.

In the case of `CSc1ccccc1C(=O)NCCSC(C)(C)C`, the inhibition is -2.18%.

Take `COc1ccccc1NC(=O)COc1ccc(/C=N/NC(=O)CSCc2cc(C)cc(C)c2)cc1`: the inhibition was found to be 8.98%.

Turning to `CN(C)c1ccc(C(=O)Nc2ccc(O)c3c(=O)cc(-c4ccccc4Cl)oc23)cc1`, the inhibition turned out to be 7.25%.

Regarding `O=C(Cn1cncn1)c1ccc(Cl)cc1`, the inhibition was -4.45%.

Turning to `CCC1=NN(C(=O)COc2ccccc2C)C(O)(c2ccncc2)C1` (configuration not stated), the inhibition is -19%.

As for `CCOC(=O)N1N=C(C)CC1(O)c1ccc(Cl)cc1` (configuration not stated), the inhibition is -5.02%.

Take `CC1=NN(C(=O)COc2ccccc2)C(O)(c2cccnc2)C1` (configuration not stated): the inhibition is -18.8%.

With `CC1=NN(C(=O)Cc2ccccc2)C(O)(c2ccccc2)C1` (configuration not stated), the inhibition was determined as 7.51%.

On to `COc1ccc(C(=O)Nc2ccc3nc(N4CCN(C)CC4)cc(C)c3c2)c(OC)c1`, for which the inhibition came to 76%.

Regarding `CCc1nonc1NC(=O)c1oc2ccc(F)cc2c1C`, the inhibition was -7.95%.

As for `CN1CCN(S(=O)(=O)c2ccc(NS(=O)(=O)c3ccccc3)cc2)CC1`, the inhibition is 2.91%.

As to `CC1CC(C)CN(C(=O)c2ccc(S(=O)(=O)N3CCCC3)cc2)C1` (configuration not stated), the inhibition is 62.4%.

Consider `Cc1cc(C(F)(F)F)nc(SCC(=O)c2cccc([N+](=O)[O-])c2)n1`, for which the inhibition turned out to be 14.9%.

Consider `O=C(COC(=O)c1ccc(Cl)c(S(=O)(=O)N2CCOCC2)c1)NCc1ccco1`, for which the inhibition was -2.49%.

As for `O=C(Cc1ccc(-c2ccccc2)cc1)OCC(=O)N1CCCC1=O`, the inhibition worked out at 16.6%.

With `CSc1ccc(-c2sc(Nc3ccccc3)n[n+]2-c2ccc(F)cc2)cc1`, the inhibition was 20.5%.

Turning to `CN(C)c1ccc(-c2sc(Nc3ccccc3)n[n+]2-c2ccc(F)cc2)cc1`, the inhibition was 60.9%.

Consider `Cc1cc(C(=O)NCCC2=CCCCC2)c(C)o1`, for which the inhibition was 15.7%.

In the case of `O=C(NCc1ccccn1)C1CCC(CNS(=O)(=O)c2cccc3nsnc23)CC1` (configuration not stated), the inhibition came out at 0.68%.

As for `O=C(Nc1ccccc1O)c1ccc(NS(=O)(=O)c2cccc3cccnc23)cc1`, the inhibition was found to be 27.4%.

Consider `Cc1ccc(/C=C(\NC(=O)c2ccccc2)C(=O)NC(Cc2ccccc2)C(=O)O)cc1` (configuration not stated), for which the inhibition is -0.85%.

As to `Cc1ccc(O)c(CO)n1`, the inhibition is 1.36%.

As to `CC(=O)Nc1ccccc1/C=C/c1ccc2c(C)ccc(O)c2n1`, the inhibition stood at 77.9%.

Regarding `CN1CCCN(C(=O)c2ccc(Cl)cc2)CC1`, the inhibition is -25.6%.

Consider `Cc1sc2nc(CSc3ccc([N+](=O)[O-])c(C(F)(F)F)c3)[nH]c(=O)c2c1C`, for which the inhibition is -14.8%.

For the molecule `CCCC1(CCC)NC(=O)N(CC(=O)N2CCN(C(=O)c3ccco3)CC2)C1=O`, the inhibition worked out at 0.73%.

In the case of `CNC(=O)COc1ccc(-c2nn(C)c(=O)c3ccccc23)cc1`, the inhibition is -6.01%.

`Cn1nc(-c2ccc(OCC(N)=O)cc2)c2ccccc2c1=O`: the inhibition came out at 27.5%.

`CCN1CCN(c2nc(N)c([N+](=O)[O-])c(Nc3cccc(C)c3)n2)CC1`: the inhibition stood at 71.8%.
